Substitutions are numbered along the chain they refer to.

Holding throughout (experiment): PBM; 200 nM protein, PBS
Common to all, as to conditions: dsDNA, one strand shown

Assay [1] addresses HOXB4 (Homo sapiens, UniProt P17483 148-234).
The target in assay [2] is HOXA7 (Homo sapiens, UniProt P31268 116-202).
In assay [3] the target is HOXB4 (Homo sapiens, UniProt P17483 148-234, V174I).
Assay [4] has as its target ALX3 (Homo sapiens, UniProt O95076 139-225, N203Q).
Assay [5] deals with ALX3 (Homo sapiens, UniProt O95076 139-225).
ALX3 (Homo sapiens, UniProt O95076 139-225), sequence (O95076 139-225): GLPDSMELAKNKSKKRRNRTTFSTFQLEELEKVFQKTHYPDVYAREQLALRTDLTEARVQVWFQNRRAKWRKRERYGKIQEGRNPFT
For assay [6], the target named is VAX1 (Homo sapiens, UniProt Q5SQQ9 86-172).
VAX1 (Homo sapiens, UniProt Q5SQQ9 86-172), sequence (Q5SQQ9 86-172): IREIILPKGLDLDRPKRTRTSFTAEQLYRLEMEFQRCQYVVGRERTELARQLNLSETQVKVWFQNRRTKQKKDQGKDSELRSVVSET
Assay [7] concerns the target ALX3 (Homo sapiens, UniProt O95076 139-225, L168Q).
Assay [8] addresses ALX3 (Homo sapiens, UniProt O95076 139-225, L168V).
In assay [9] the target is VAX1 (Homo sapiens, UniProt Q5SQQ9 86-172, T142I).
VAX1 (Homo sapiens, UniProt Q5SQQ9 86-172, T142I), sequence (Q5SQQ9 86-172 T142I): as the sequence (Q5SQQ9 86-172) above, with T57I counted along it
Assay [10] addresses HOXA7 (Homo sapiens, UniProt P31268 116-202, W177C).
In assay [11] the target is ALX3 (Homo sapiens, UniProt O95076 139-225, N203S).
ALX3 (Homo sapiens, UniProt O95076 139-225, N203S), sequence (O95076 139-225 N203S): as the sequence (O95076 139-225) above, with N65S counted along it
For assay [12], the target named is VAX1 (Homo sapiens, UniProt Q5SQQ9 86-172, K157R).
VAX1 (Homo sapiens, UniProt Q5SQQ9 86-172, K157R), sequence (Q5SQQ9 86-172 K157R): as the sequence (Q5SQQ9 86-172) above, with K72R counted along it
The target in assay [13] is HOXA4 (Homo sapiens, UniProt Q00056 201-287, W262R).
HOXA4 (Homo sapiens, UniProt Q00056 201-287, W262R), sequence (Q00056 201-287 W262R): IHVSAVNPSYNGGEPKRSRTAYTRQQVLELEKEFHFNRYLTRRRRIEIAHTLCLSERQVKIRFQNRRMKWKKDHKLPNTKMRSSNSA
Assay [14] has as its target ALX4 (Homo sapiens, UniProt Q9H161 200-286).
Assay [15] concerns the target T1, PAX4 (Homo sapiens, UniProt O43316 9-242, R200K).
T1 sequence: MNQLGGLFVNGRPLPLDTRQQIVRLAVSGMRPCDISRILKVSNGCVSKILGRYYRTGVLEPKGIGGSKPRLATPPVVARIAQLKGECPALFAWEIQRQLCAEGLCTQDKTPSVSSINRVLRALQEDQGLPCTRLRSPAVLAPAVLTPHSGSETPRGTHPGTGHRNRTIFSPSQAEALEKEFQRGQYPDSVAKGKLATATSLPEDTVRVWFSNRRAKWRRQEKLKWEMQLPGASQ

The target of assay [16] is PRRX1 (Homo sapiens, UniProt P54821 80-166, F113S).
PRRX1 (Homo sapiens, UniProt P54821 80-166, F113S), sequence (P54821 80-166 F113S): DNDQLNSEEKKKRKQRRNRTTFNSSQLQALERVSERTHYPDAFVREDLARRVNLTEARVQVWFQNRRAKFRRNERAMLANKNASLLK
The target in another assay is HOXB6 (Homo sapiens, UniProt P17509 132-218, K202E).
HOXB6, sequence (P17509 132-218 K202E): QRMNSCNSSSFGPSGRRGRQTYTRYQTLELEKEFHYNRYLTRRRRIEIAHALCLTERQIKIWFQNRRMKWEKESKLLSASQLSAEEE
Assay [17] deals with ALX4 (Homo sapiens, UniProt Q9H161 200-286, Q225E).
ALX4 (Homo sapiens, UniProt Q9H161 200-286, Q225E), sequence (Q9H161 200-286 Q225E): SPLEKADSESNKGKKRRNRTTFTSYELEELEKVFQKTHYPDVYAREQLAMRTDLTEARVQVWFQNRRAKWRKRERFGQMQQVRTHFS
Assay [18] deals with HOXA2 (Homo sapiens, UniProt O43364 129-215, R185T).
HOXA2 (Homo sapiens, UniProt O43364 129-215, R185T), sequence (O43364 129-215 R185T): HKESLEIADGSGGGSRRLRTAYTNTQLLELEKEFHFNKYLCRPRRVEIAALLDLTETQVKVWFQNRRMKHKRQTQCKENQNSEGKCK
Assay [19] concerns the target HOXA4 (Homo sapiens, UniProt Q00056 201-287, R217L).
Assay [20] has as its target ALX1 (Homo sapiens, UniProt Q15699 118-204, L144V).
Assay [21] has as its target HOXA2 (Homo sapiens, UniProt O43364 129-215, R185K).
For assay [22], the target named is ALX1 (Homo sapiens, UniProt Q15699 118-204, L144R).
ALX1 (Homo sapiens, UniProt Q15699 118-204, L144R), sequence (Q15699 118-204 L144R): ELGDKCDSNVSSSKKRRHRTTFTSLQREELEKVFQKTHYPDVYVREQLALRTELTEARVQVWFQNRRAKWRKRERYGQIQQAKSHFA
The target of assay [23] is HOXA4 (Homo sapiens, UniProt Q00056 201-287).
HOXA4 (Homo sapiens, UniProt Q00056 201-287), sequence (Q00056 201-287): as the sequence (Q00056 201-287 W262R) above, with R62W counted along it
In assay [24] the target is T2, PAX4 (Homo sapiens, UniProt O43316 9-242, F177Y).
T2 sequence: T1 sequence with F169Y, K192R

The target in another assay is HESX1 (Homo sapiens, UniProt Q9UBX0 95-180, R109Q).
HESX1, sequence (Q9UBX0 95-180 R109Q): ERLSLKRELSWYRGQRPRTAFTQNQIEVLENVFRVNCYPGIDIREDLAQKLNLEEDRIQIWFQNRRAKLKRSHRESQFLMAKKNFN
Assay [25] has as its target ALX1 (Homo sapiens, UniProt Q15699 118-204).
For assay [26], the target named is HOXA4 (Homo sapiens, UniProt Q00056 201-287, W262F).
HOXA4 (Homo sapiens, UniProt Q00056 201-287, W262F), sequence (Q00056 201-287 W262F): as the sequence (Q00056 201-287 W262R) above, with R62F counted along it
Assay [27] concerns the target PRRX1 (Homo sapiens, UniProt P54821 80-166).

HOXB4 (Homo sapiens, UniProt P17483 148-234, V174I), sequence (P17483 148-234 V174I): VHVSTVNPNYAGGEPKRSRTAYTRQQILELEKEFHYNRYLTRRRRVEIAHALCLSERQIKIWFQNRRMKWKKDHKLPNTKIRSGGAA
HOXB4 (Homo sapiens, UniProt P17483 148-234), sequence (P17483 148-234): as the sequence (P17483 148-234 V174I) above, with I27V counted along it
HOXA4 (Homo sapiens, UniProt Q00056 201-287, R217L), sequence (Q00056 201-287 R217L): as the sequence (Q00056 201-287 W262R) above, with R17L, R62W counted along it
ALX3 (Homo sapiens, UniProt O95076 139-225, L168Q), sequence (O95076 139-225 L168Q): as the sequence (O95076 139-225) above, with L30Q counted along it
ALX3 (Homo sapiens, UniProt O95076 139-225, L168V), sequence (O95076 139-225 L168V): as the sequence (O95076 139-225) above, with L30V counted along it
ALX3 (Homo sapiens, UniProt O95076 139-225, N203Q), sequence (O95076 139-225 N203Q): as the sequence (O95076 139-225) above, with N65Q counted along it
ALX1 (Homo sapiens, UniProt Q15699 118-204, L144V), sequence (Q15699 118-204 L144V): as the sequence (Q15699 118-204 L144R) above, with R27V counted along it
HOXA2 (Homo sapiens, UniProt O43364 129-215, R185K), sequence (O43364 129-215 R185K): as the sequence (O43364 129-215 R185T) above, with T57K counted along it
ALX4 (Homo sapiens, UniProt Q9H161 200-286), sequence (Q9H161 200-286): as the sequence (Q9H161 200-286 Q225E) above, with E26Q counted along it
PRRX1 (Homo sapiens, UniProt P54821 80-166), sequence (P54821 80-166): as the sequence (P54821 80-166 F113S) above, with S34F counted along it
HOXA7 (Homo sapiens, UniProt P31268 116-202), sequence (P31268 116-202): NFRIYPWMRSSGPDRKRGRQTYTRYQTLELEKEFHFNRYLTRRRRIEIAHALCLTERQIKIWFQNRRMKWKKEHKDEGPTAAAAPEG
HOXA7 (Homo sapiens, UniProt P31268 116-202, W177C), sequence (P31268 116-202 W177C): as the sequence (P31268 116-202) above, with W62C counted along it
ALX1 (Homo sapiens, UniProt Q15699 118-204), sequence (Q15699 118-204): as the sequence (Q15699 118-204 L144R) above, with R27L counted along it

Turning to CAGACCCC, the binding signal with HOXB4 [1] was 7.56 upbm affinity estimate (log intensity, higher = more binding, comparable within an allelic series); with HOXA7 [2] it was 8.69 upbm affinity estimate (log intensity, higher = more binding, comparable within an allelic series); in the assay with HOXB4 [3], 7.7 upbm affinity estimate (log intensity, higher = more binding, comparable within an allelic series); with ALX3 [4], 7.73 upbm affinity estimate (log intensity, higher = more binding, comparable within an allelic series); with ALX3 [5] it was 7.61 upbm affinity estimate (log intensity, higher = more binding, comparable within an allelic series); with VAX1 [6], 6.95 upbm affinity estimate (log intensity, higher = more binding, comparable within an allelic series). Besides, the binding signal with ALX3 [7] was 7.69 upbm affinity estimate (log intensity, higher = more binding, comparable within an allelic series); with ALX3 [8], 7.66 upbm affinity estimate (log intensity, higher = more binding, comparable within an allelic series); with VAX1 [9], 7.15 upbm affinity estimate (log intensity, higher = more binding, comparable within an allelic series); with HOXA7 [10] it was 8.53 upbm affinity estimate (log intensity, higher = more binding, comparable within an allelic series); in the assay with ALX3 [11] it was 7.74 upbm affinity estimate (log intensity, higher = more binding, comparable within an allelic series); in the assay with VAX1 [12], 6.94 upbm affinity estimate (log intensity, higher = more binding, comparable within an allelic series).

As for ATTAATCA, the binding signal was 13.2 upbm affinity estimate (log intensity, higher = more binding, comparable within an allelic series) with HOXB4 [1]; 10.6 upbm affinity estimate (log intensity, higher = more binding, comparable within an allelic series) in the assay with HOXA4 [13]; 13.7 upbm affinity estimate (log intensity, higher = more binding, comparable within an allelic series) in the assay with ALX4 [14]; 11.6 upbm affinity estimate (log intensity, higher = more binding, comparable within an allelic series) in the assay with PAX4 [15]; 11.3 upbm affinity estimate (log intensity, higher = more binding, comparable within an allelic series) with PRRX1 [16]; 9.98 upbm affinity estimate (log intensity, higher = more binding, comparable within an allelic series) with HOXB6. Also, the binding signal was 12.7 upbm affinity estimate (log intensity, higher = more binding, comparable within an allelic series) with ALX4 [17]; 12.6 upbm affinity estimate (log intensity, higher = more binding, comparable within an allelic series) with HOXA2 [18]; 12.1 upbm affinity estimate (log intensity, higher = more binding, comparable within an allelic series) with HOXA4 [19]; 13.9 upbm affinity estimate (log intensity, higher = more binding, comparable within an allelic series) with HOXB4 [3]; 11.5 upbm affinity estimate (log intensity, higher = more binding, comparable within an allelic series) with ALX1 [20]; 8.54 upbm affinity estimate (log intensity, higher = more binding, comparable within an allelic series) in the assay with ALX3 [4]. Also, the binding signal with HOXA2 [21] is 13.3 upbm affinity estimate (log intensity, higher = more binding, comparable within an allelic series); with ALX1 [22] it was 11.3 upbm affinity estimate (log intensity, higher = more binding, comparable within an allelic series); with HOXA4 [23], 13.6 upbm affinity estimate (log intensity, higher = more binding, comparable within an allelic series); with ALX3 [5], 12.3 upbm affinity estimate (log intensity, higher = more binding, comparable within an allelic series); with PAX4 [24], 11 upbm affinity estimate (log intensity, higher = more binding, comparable within an allelic series); with HESX1, 8.96 upbm affinity estimate (log intensity, higher = more binding, comparable within an allelic series). In addition, the binding signal is 10.2 upbm affinity estimate (log intensity, higher = more binding, comparable within an allelic series) in the assay with ALX3 [7]; 9.65 upbm affinity estimate (log intensity, higher = more binding, comparable within an allelic series) with ALX3 [8]; 12 upbm affinity estimate (log intensity, higher = more binding, comparable within an allelic series) with ALX1 [25]; 11.4 upbm affinity estimate (log intensity, higher = more binding, comparable within an allelic series) with HOXA4 [26]; 8.61 upbm affinity estimate (log intensity, higher = more binding, comparable within an allelic series) in the assay with ALX3 [11]; 13.3 upbm affinity estimate (log intensity, higher = more binding, comparable within an allelic series) in the assay with PRRX1 [27].

With ACCCGTGG, the binding signal with HOXB4 [1] is 7.52 upbm affinity estimate (log intensity, higher = more binding, comparable within an allelic series); with HOXA4 [13], 9.91 upbm affinity estimate (log intensity, higher = more binding, comparable within an allelic series); with HOXA4 [19], 9.76 upbm affinity estimate (log intensity, higher = more binding, comparable within an allelic series); with HOXB4 [3], 7.53 upbm affinity estimate (log intensity, higher = more binding, comparable within an allelic series); with HOXA4 [23], 9.78 upbm affinity estimate (log intensity, higher = more binding, comparable within an allelic series); in the assay with HOXA4 [26], 9.9 upbm affinity estimate (log intensity, higher = more binding, comparable within an allelic series).

(Values after publication PMC11006913.)
